The target in one assay is NOTCH4. In words: pooled miR-30 sensor sort-seq; sequence = guide strand. Particulars: shRNA.
For the sequence ATATATAGGAAAGAACATCTTA, the sensor-assay potency score (higher = more potent) is -0.0997.
In the case of TTGGTGAGCGACGTCCGCCGGC, the sensor-assay potency score (higher = more potent) was -0.551.
TTGAGCAGTTCTGTCCATCGTA displayed a sensor-assay potency score (higher = more potent) of 0.59.
Sequence TTGGGACTGACAAGCATCGAGT displayed a sensor-assay potency score (higher = more potent) of -0.743.

The target of the next assay is NOX3. The assay is described as above. The note with it: shRNA.
In turn, TAATTATTCTTTCACATGCATA returned a sensor-assay potency score (higher = more potent) of -1.3.
Consider TAGAAATGAACACCTCTGGGGT, for which the sensor-assay potency score (higher = more potent) was -0.411.
TAATAGAAATGAACACCTCTGG came in with a sensor-assay potency score (higher = more potent) of -0.368.
Same read-out and setting: in the case of TAAAATTCAGGCACAGTGCGGA it was -0.0572; in that of TAAAGCTATGTGAAGAGCCTGA, 0.784.
Take TACCAGAACAACTCATAGGAGG: the sensor-assay potency score (higher = more potent) is -0.91.
Sequence TTGAACCCAAAATAACTCGTGT came in with a sensor-assay potency score (higher = more potent) of -0.176.
Consider TTGAGGTAGCTCTCGTTAGGGG, for which the sensor-assay potency score (higher = more potent) was -0.746.
TAGCGGTCTCTACAGAAGGTGA gave a sensor-assay potency score (higher = more potent) of -1.67.
Same read-out and setting: in the case of TAGATTTCAGAAGAGCAGCGAA it was -0.277; in that of TTGCATTAACAGCTATCCCATA, -1.07.

(Values after the OligoGym collection.)
Further: reference of the scale not given here.
